# Results as given in PubChem BioAssay (NCATS).
# Records with an inconclusive call do not appear. Values without a mark were called inactive. Active and inactive are the calls of the source. The call rests on the fitted dose curve; in most records, active means well fitted cell-killing curve with a large enough effect; inconclusive means small, poorly fitted or top-dose-only effect, or effect the other way; inactive means no such curve, though single readings can be large or run the other way.
# Assay: Viability qHTS for spleen associated tyrosine kinase inhibitor (SYKi) naive MV4-11 cells (AID 1963823); further: nearly all actives have a fitted effect of over 40% in size
# Conditions: MV4-11 AML viability, CellTiter-Glo luminescence, 72 h; series mostly up to 45 µM; viability (% of control): at the top concentration
# Method in brief: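 Viability of MV4-11 AML cells lacking prior SYK inhibitor exposure is scored by CellTiter-Glo luminescence following 72 hr compound incubation at 37 C, 5% CO2, seeded at 500 cells per well.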
# Potency means the concentration at half of the fitted maximal effect.
SMILES,Potency,viability (% of control)
CCC(C)CNCC(=O)N1CCC2SC=CC2C1COc1cccc(C)c1 (stereo not drawn),11.6 µM (active),–
CC(=O)OCC(=O)O[C@@H]1[C@H]2[C@@H](OC(=O)c3ccccc3)[C@@H](C)C[C@]2(O)[C@H](OC(C)=O)C2(C)[C@H]3CC(C)(C)C(=O)[C@@H]3CC1(OC(C)=O)[C@@H]2OC(C)=O (stereo partly drawn),–,75% [at 17.3 µM]
CC(C)=CC1C[C@](C)(O)[C@@H]2[C@H]3CCC4[C@@]5(C)CC[C@H](O[C@@H]6OC[C@H](O)[C@H](O[C@@H]7O[C@H](CO[C@@H]8O[C@H](CO)[C@@H](O)[C@H](O)[C@H]8O)[C@@H](O)[C@H](O)[C@H]7O)[C@H]6O[C@@H]6O[C@@H](C)[C@H](O)[C@@H](O)[C@H]6O)C(C)(C)[C@@H]5CC[C@@]4(C)[C@@]34CO[C@@]2(C4)O1 (stereo partly drawn),–,74.2% [at 9.25 µM]
C=C(C)C(O)COc1ccc(CC(=O)O)cc1 (stereo not drawn),–,95.7%
Brc1ccc([C@H]2CN3CCSC3=N2)cc1,–,67.8%
CC(C)(O)C1CC=C(C(=O)OCC2OC(Oc3c(O)cc(C(=O)O)cc3O)C(O)C(O)C2O)CC1 (stereo not drawn),–,92% [at 17.3 µM]
CC(=O)O[C@@H]1C[C@@H](OC(C)=O)C(C)(C)/C=C/[C@H](C)[C@H](OC(C)=O)[C@@]2(O)C[C@H](C)[C@H](OC(=O)c3ccccc3)[C@@H]2/C=C/1C,0.968 µM (active),–
Cc1nc(Nc2ccc(F)cc2)nc(N2CCc3ccccc3C2C)c1C (stereo not drawn),20.6 µM (active),–

# Assay: Viability qHTS for spleen associated tyrosine kinase inhibitor (SYKi) drug resistant MV4-11 cells (AID 1963824); further: nearly all actives have a fitted effect of over 35% in size
# Conditions: SYKi-resistant MV4-11 viability, CellTiter-Glo, 72 h; series mostly up to 45 µM; viability, % of control: at the top concentration
# Method in brief: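 SYK-inhibitor-resistant MV4-11 AML cells were seeded at 500 per well onto compound and cultured 72 hours (37 °C, 5% CO2). CellTiter-Glo was then added, and after 10 min at room temperature, luminescence gave viability.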
SMILES,Potency,"viability, % of control"
CCOC(=O)Nc1cc(-c2ccc(C)c(NS(C)(=O)=O)c2)nn2c(C)nnc12,0.651 µM (active),–
O=C(NCCO)c1cc(C(=O)NCCO)cc(C(=O)NCCO)c1,–,88.2%
COc1ccc(/C=C/C(=O)O[C@@H]2[C@@H](O)[C@@H](O)[C@H](O[C@@H]3C=C(CO)[C@H]4[C@H](O[C@@H]5O[C@H](CO)[C@@H](O)[C@H](O)[C@H]5O)OC=C[C@H]43)O[C@H]2C)cc1O,–,98.3% [at 17.3 µM]
CC1CC(O)C2(C)C(C(=O)O)=CCCC2C1(C)CCc1ccoc1 (stereo not drawn),–,66.8%
CC(=O)C=C=C1C(C)(C)CC(O[C@@H]2O[C@H](CO)[C@@H](O)[C@H](O)[C@H]2O)CC1(C)O (stereo partly drawn),–,108%
Cc1ccc(NS(=O)(=O)c2cc3c(cc2N[C@@H](C)CO)NC(=O)CC3)cc1C,20.6 µM (active),–
CC1=CC2/C=C(\C)CCC(O)C/C=C/C(=O)OC23C(=O)NC(CC(C)C)C3C1C (stereo not drawn),10 µM (active),–
CC1(C)CC[C@]2(C(=O)O[C@@H]3O[C@H](CO)[C@@H](O)[C@H](O)[C@H]3O)CC[C@]3(C)C(=CCC4[C@@]5(C)CC[C@H](O[C@@H]6O[C@H](C(=O)O)[C@@H](O)[C@H](O)[C@H]6O)C(C)(C)C5CC[C@]43C)C2C1 (stereo partly drawn),–,98% [at 9.25 µM]
C[C@@H]1O[C@@H](O[C@H]2[C@H](O[C@H]3[C@H](O)[C@@H](C(=O)O)O[C@@H](O[C@H]4CC[C@@]5(C)C(CC[C@]6(C)C5CC[C@]57OC[C@@]8(CCC(C)(C)CC85)[C@H](O)C[C@]76C)C4(C)C)[C@@H]3O[C@@H]3O[C@H](CO)[C@@H](O[C@@H]4OC[C@@H](O)[C@H](O)[C@H]4O)[C@H](O)[C@H]3O)O[C@H](CO)[C@H](O)[C@@H]2O)[C@H](O)[C@H](O)[C@H]1O (stereo partly drawn),–,94.7% [at 9.25 µM]
C/C1=C\CCC2=CC(OC2=O)C(C)(C)/C=C/C1=O (stereo not drawn),2.31 µM (active),–
C/C=C(\C)C(=O)O[C@H]1[C@H](O)[C@]2(COC(C)=O)[C@H](O)C[C@]3(C)C(=CCC4[C@@]5(C)CC[C@H](O[C@@H]6O[C@H](C(=O)O)[C@@H](O[C@@H]7O[C@H](CO)[C@@H](O)[C@H](O)[C@H]7O)[C@H](O)[C@H]6O[C@@H]6O[C@H](CO)[C@@H](O)[C@H](O)[C@H]6O)[C@](C)(CO)C5CC[C@]43C)[C@@H]2CC1(C)C (stereo partly drawn),–,97.8% [at 9.25 µM]
COc1ccc(OC(=O)N(CC(=O)O)Cc2ccc(OCCc3nc(-c4ccccc4)oc3C)cc2)cc1,–,58.9%
C=C(C(=O)OC)C1C(O)CC2(C)C(=O)CCC(O)(CO)C2C1O (stereo not drawn),–,83.2%
CCN1/C(=C/C(C)=O)Sc2ccc(OC(C)=O)cc21,10.3 µM (active),–
CC(C)CC(=O)O[C@@H]1OC=C(CO[C@@H]2O[C@H](CO[C@@H]3O[C@H](CO)[C@@H](O)[C@H](O)[C@H]3O)[C@@H](O)[C@H](O)[C@H]2O)[C@H]2C[C@H](O)[C@@H](CO)[C@@H]12,–,102% [at 17.3 µM]
COc1cc(NC(=O)Nc2cccc(CNC(=O)O[C@H]3CCOC3)c2)ccc1-c1cnco1,0.82 µM (active),–
C[C@H](O)[C@H](O)/C=C/c1cccc(O)c1CO,0.0092 µM (active),–
CC1=C[C@H](O)[C@H]2C(C)(C)CCC[C@]2(C)[C@@]1(O)CO,4.11 µM (active),–
NCCOCCOCCNC(=O)Cc1ccc(Nc2nc(NCc3ccc(F)cc3)nc(NCC3CCCCC3)n2)cc1,4.61 µM (active),–
CCCCC1CCN(CCCC(=O)c2ccccc2C)CC1,13 µM (active),–

SMILES,Potency,"viability, % of control"
CC(C)C(=O)OC[C@H]1O[C@@H](n2ccc(N)nc2=O)[C@](C)(F)[C@@H]1OC(=O)C(C)C,–,68.8%
COc1c(O)cc2c(c1O)C(=O)O[C@H](C)[C@H]2O,–,86.6%
O=C1C=CC2OC(c3ccccc3)C(O)C2O1 (stereo not drawn),4.11 µM (active),–
Cc1cc(CS(=O)(=O)c2ccccc2)cc(OCc2ccc(CN3CCC[C@@H]3CO)cc2)c1,16.6 µM (active),–
CCC(CCO[C@@H]1O[C@H](CO[C@H]2OC[C@](O)(CO)[C@H]2O)[C@@H](O)[C@H](O)[C@H]1O)C(C)(C)O (stereo partly drawn),–,72.6% [at 17.3 µM]
CC1(O)CC(O)C2(O)C=COC(O[C@@H]3O[C@H](CO)[C@@H](O)[C@H](O)[C@H]3O)C12 (stereo partly drawn),–,106%
CC1=C(C(=O)O[C@@H]2O[C@H](COC3OCC(O)C(O)C3O)[C@@H](O)[C@H](O)[C@H]2O)C(C)(C)CCC1 (stereo partly drawn),–,61.9% [at 17.3 µM]
C=CC(=O)Nc1ccc(CN2C(=O)N(c3cc(OC)cc(OC)c3)Cc3cnc(Nc4ccc(N5CCN(C)CC5)cc4)nc32)cc1,1.3 µM (active),–
COc1cc(/C=C/CO)cc(OC)c1O[C@@H]1O[C@H](CO[C@@H]2O[C@H](CO)[C@@H](O)[C@H](O)[C@H]2O)[C@@H](O)[C@H](O)[C@H]1O,–,115% [at 17.3 µM]
O=C1NC(Cc2ccc(O)cc2)C(=O)N2CCCC12 (stereo not drawn),–,74.2%
C=C1C(=O)O[C@@H]2/C=C(\CO)CC/C=C(\CO)[C@H](OC(C)=O)C(OC(=O)C(C)CC)C12 (stereo partly drawn),2.24 µM (active),–
O=C(O[C@@H]1O[C@H](CO)[C@@H](O)[C@H](O)[C@H]1O)c1c(O)cc(O)cc1/C=C/c1ccccc1,–,104% [at 17.3 µM]
CCC(C)CNCC(=O)N1CCC2SC=CC2C1COc1cccc(C)c1 (stereo not drawn),10.3 µM (active),–
CC(=O)OCC(=O)O[C@@H]1[C@H]2[C@@H](OC(=O)c3ccccc3)[C@@H](C)C[C@]2(O)[C@H](OC(C)=O)C2(C)[C@H]3CC(C)(C)C(=O)[C@@H]3CC1(OC(C)=O)[C@@H]2OC(C)=O (stereo partly drawn),–,67.5% [at 17.3 µM]
CC(C)=CC1C[C@](C)(O)[C@@H]2[C@H]3CCC4[C@@]5(C)CC[C@H](O[C@@H]6OC[C@H](O)[C@H](O[C@@H]7O[C@H](CO[C@@H]8O[C@H](CO)[C@@H](O)[C@H](O)[C@H]8O)[C@@H](O)[C@H](O)[C@H]7O)[C@H]6O[C@@H]6O[C@@H](C)[C@H](O)[C@@H](O)[C@H]6O)C(C)(C)[C@@H]5CC[C@@]4(C)[C@@]34CO[C@@]2(C4)O1 (stereo partly drawn),–,96.9% [at 9.25 µM]
C=C(C)C(O)COc1ccc(CC(=O)O)cc1 (stereo not drawn),–,114%
Brc1ccc([C@H]2CN3CCSC3=N2)cc1,–,62.7%
CC(C)(O)C1CC=C(C(=O)OCC2OC(Oc3c(O)cc(C(=O)O)cc3O)C(O)C(O)C2O)CC1 (stereo not drawn),–,104% [at 17.3 µM]
CC(=O)O[C@@H]1C[C@@H](OC(C)=O)C(C)(C)/C=C/[C@H](C)[C@H](OC(C)=O)[C@@]2(O)C[C@H](C)[C@H](OC(=O)c3ccccc3)[C@@H]2/C=C/1C,2.73 µM (active),–
Cc1nc(Nc2ccc(F)cc2)nc(N2CCc3ccccc3C2C)c1C (stereo not drawn),14.6 µM (active),–
